Screening results as filed in PubChem.
Most compounds without a hit are left out; they make up all but 2.5% or so of the library.
ASK1 inh: ASK1 kinase inhibitors, primary screen, biochemical, AlphaScreen | AlphaScreen MKK6 phosphorylation by ASK1, luminescence | inhibition, % at 7.44 µM | 0.99% of 22,000 active | AID 1159602, 2016; in the data active = inhibition above about 35%;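 also: 0% = median of compound wells and 100% = no enzyme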
ULK1 inh: ULK1 kinase inhibitors, primary screen, biochemical, AlphaScreen; AlphaScreen Atg13 phosphorylation by ULK1, luminescence; inhibition, % at 5.96 µM; 1.9% of 30,000 active; in the data active = inhibition above about 43%;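 also: 0% = median of compound wells and 100% = no enzyme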
Target sequence (O75385 whole entry, looked up): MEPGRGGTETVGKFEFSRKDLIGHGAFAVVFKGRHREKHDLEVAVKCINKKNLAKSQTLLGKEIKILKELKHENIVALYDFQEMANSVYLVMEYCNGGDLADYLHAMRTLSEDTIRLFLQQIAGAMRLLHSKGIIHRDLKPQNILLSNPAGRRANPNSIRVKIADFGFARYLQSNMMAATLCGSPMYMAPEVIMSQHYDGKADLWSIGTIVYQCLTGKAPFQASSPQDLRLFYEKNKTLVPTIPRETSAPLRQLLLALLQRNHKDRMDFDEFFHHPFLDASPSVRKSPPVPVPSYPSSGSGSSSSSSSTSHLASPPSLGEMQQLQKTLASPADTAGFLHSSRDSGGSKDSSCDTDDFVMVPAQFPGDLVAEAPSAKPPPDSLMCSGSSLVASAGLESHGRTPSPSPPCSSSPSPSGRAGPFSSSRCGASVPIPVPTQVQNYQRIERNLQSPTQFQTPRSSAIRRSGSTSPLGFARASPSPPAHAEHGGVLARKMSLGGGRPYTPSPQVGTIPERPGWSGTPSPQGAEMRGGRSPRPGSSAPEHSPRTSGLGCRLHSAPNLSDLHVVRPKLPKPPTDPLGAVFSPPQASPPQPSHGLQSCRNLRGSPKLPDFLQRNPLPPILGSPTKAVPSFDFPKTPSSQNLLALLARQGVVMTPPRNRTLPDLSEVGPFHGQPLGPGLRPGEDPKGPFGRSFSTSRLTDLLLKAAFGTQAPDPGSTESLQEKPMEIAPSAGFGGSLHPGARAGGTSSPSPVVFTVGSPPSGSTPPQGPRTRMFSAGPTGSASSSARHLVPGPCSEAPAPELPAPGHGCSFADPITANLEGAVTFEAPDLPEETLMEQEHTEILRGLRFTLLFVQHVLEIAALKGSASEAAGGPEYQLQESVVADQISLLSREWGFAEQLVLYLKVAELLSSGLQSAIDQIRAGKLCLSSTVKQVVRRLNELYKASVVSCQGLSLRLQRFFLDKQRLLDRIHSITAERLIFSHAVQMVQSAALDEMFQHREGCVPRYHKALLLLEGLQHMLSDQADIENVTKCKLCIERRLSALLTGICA
AlphaScreen intf: AlphaScreen signal interference by compounds, dose response, artefact control for ASK1 inhibitor project, biochemical, TruHits beads. signal interference counterscreen. 20% of 220 active. AID 1159604, 2016. shares compounds with ASK1 inh. IC50, µM;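 active = IC50 of 10 µM or lower in the counterscreen; inactive = IC50 above 10 µM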;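 also: loss of AlphaScreen light from TruHits beads alone with no ASK1 enzyme present; potency of signal reduction so a low IC50 flags an assay artifact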
Starred values were filed as active, the others as inactive.

What do the screens show for `COc1cc2nc(NC3CCN(Cc4ccccc4)CC3)nc(Nc3cc(OC)c(OC)c(OC)c3)c2cc1OC`?
ASK1 inh: 17; ULK1 inh: -7

Results for FC(F)(F)c1cccc(-c2cc(NCCCn3ccnc3)nc(-c3ccncc3)n2)c1 ?
ULK1 inh: -23

What do the screens show for `COc1ccc(Nc2ncc(Cl)c(Nc3ccccc3-c3ccn(C)n3)n2)cc1`?
ASK1 inh: 22; ULK1 inh: 13

How did Cn1nccc1Nc1cc(C(=O)Nc2ccc(N3CCOCC3)cc2)ccn1 do in these assays?
ASK1 inh: 20; ULK1 inh: 9

What do the screens show for `CC(C)n1cnc2c(Nc3ccc(N4CCOCC4)cc3)nc(N3CCN(Cc4ccc5c(c4)OCO5)CC3)nc21`?
ASK1 inh: 41*; ULK1 inh: 4; AlphaScreen intf: inactive

What do the screens show for `Cc1ccc(-c2ncn(-c3ccc(Nc4nccc(-c5cncc(N6CCOCC6)c5)n4)cc3)n2)cn1`?
ASK1 inh: 41*; ULK1 inh: 3; AlphaScreen intf: >19

How did Cc1cc(-c2cccc3cnc(Nc4ccc(-n5cnc(C)n5)cc4)nc23)ccn1 do in these assays?
ASK1 inh: 3; ULK1 inh: -14

How did CC(C)n1cnc2c(NC3CCN(Cc4ccccc4)CC3)nc(NCc3ccc4c(c3)OCO4)nc21 do in these assays?
ASK1 inh: 32; ULK1 inh: -6

Results for CC(C)n1cnc2c(Nc3ccc4c(c3)OCO4)nc(Nc3ccc(N4CCOCC4)cc3)nc21 ?
ASK1 inh: 36*; ULK1 inh: 12; AlphaScreen intf: >20

How did CN(Cc1cccc(N)c1)C(=O)Nc1ccc(-c2cn[nH]c2)cc1 do in these assays?
ASK1 inh: -1; ULK1 inh: -7

Results for COc1cc(Nc2ccnc(Nc3cccc(N(C)C)c3)n2)cc(OC)c1OC ?
ASK1 inh: 39*; ULK1 inh: 19; AlphaScreen intf: 6.9*

What do the screens show for `O=C1c2ccc([N+](=O)[O-])cc2C(=O)N1c1ccc(Br)cc1Br`?
ULK1 inh: -8

What do the screens show for `CC(C)n1cnc2c(NCCN3CCOCC3)nc(Nc3ccc(-n4ccnc4)cc3)nc21`?
ASK1 inh: -4; ULK1 inh: 15

Results for O=C(Nc1ccccc1)c1csc(Nc2ccc(N3CCOCC3)cc2)n1 ?
ASK1 inh: 22; ULK1 inh: 15

What do the screens show for `CN(C)c1cccc(Nc2nc(NCCc3ccc(O)cc3)c3ncn(-c4ccccc4)c3n2)c1`?
ASK1 inh: 37*; ULK1 inh: 16; AlphaScreen intf: >20

What do the screens show for `COc1cc(Nc2ncc(C)c(NCCCN3CCCC3=O)n2)cc(OC)c1OC`?
ASK1 inh: 4; ULK1 inh: 76*

How did COc1cc2nc(Nc3nccc4ccccc34)nc(Nc3ccc(NC(C)=O)cc3)c2cc1OC do in these assays?
ASK1 inh: 69*; ULK1 inh: -2; AlphaScreen intf: >19

Results for Cc1cc(NC2CC2)nc(Nc2ccnn2C)n1 ?
ASK1 inh: 1; ULK1 inh: -2

What do the screens show for `FC(F)(F)c1ccc(Cn2cnc3c(NCc4ccccc4)nc(-c4ccc(N5CCOCC5)nc4)nc32)cc1`?
ASK1 inh: 45*; ULK1 inh: 2; AlphaScreen intf: >20

What do the screens show for `O=C(NC1CC1)c1ccc(-c2nc3ncnc(NCCCN4CCCC4=O)c3[nH]2)cc1`?
ASK1 inh: -7; ULK1 inh: 6

Results for O=C(NC1CCN(Cc2ccccc2)CC1)c1ccnc(NCCCN2CCCC2=O)c1 ?
ASK1 inh: -3; ULK1 inh: -4

Results for CC(C)C[C@H](O)C(=O)N1CCC(C(=O)Nc2ccc3[nH]ncc3c2)CC1 ?
ASK1 inh: -10; ULK1 inh: 2

Results for CCNc1nc(Nc2cc(OC)c(OC)c(OC)c2)c2[nH]cnc2n1 ?
ASK1 inh: 8; ULK1 inh: 13

Results for O=C(Nc1ccccc1)c1ccccc1Nc1ccnc(Nc2ccc(N3CCOCC3)cc2)c1 ?
ASK1 inh: 37*; ULK1 inh: 2; AlphaScreen intf: >19

What do the screens show for `COc1ccc(CCNc2nc(Nc3ccc(N4CCOCC4)cc3)nc3c2ncn3-c2ccsc2)cc1`?
ASK1 inh: 37*; ULK1 inh: 15; AlphaScreen intf: 7.4*

Results for c1cc(Nc2nccc(Nc3ccc(N4CCOCC4)cc3)n2)ncn1 ?
ASK1 inh: 13; ULK1 inh: 79*

Results for NC(=O)c1ccccc1Nc1ccnc(Nc2ccc(N3CCOCC3)cc2)c1 ?
ASK1 inh: 9; ULK1 inh: 10

Results for FC(F)(F)c1ccc(Nc2nc3ncnc(NC4CCN(Cc5ccccc5)CC4)c3[nH]2)cc1 ?
ASK1 inh: 5; ULK1 inh: -1

How did CCCNc1nc(Nc2ccc(-n3ccnc3)cc2)nc2nc[nH]c12 do in these assays?
ASK1 inh: -45; ULK1 inh: 41

What do the screens show for `O=C(NC1CC1)c1ccc(-c2nc(NCCOc3ccccc3)c3ncn(Cc4ccc(C(F)(F)F)cc4)c3n2)cc1`?
ASK1 inh: -12; ULK1 inh: -3

What do the screens show for `COc1cc(-c2cn[nH]c2)cc2c(=O)[nH]c(C3COc4ccc(C)cc4C3)nc12` (centres undefined)?
ASK1 inh: 40*; ULK1 inh: 5; AlphaScreen intf: >19

How did Cc1nc(C)n(-c2ccc(Nc3nccc(-c4cccc(-n5cncn5)c4)n3)cc2)n1 do in these assays?
ASK1 inh: 48*; ULK1 inh: 12; AlphaScreen intf: >19

How did c1ccc(CCn2ncc(-c3ccnc(Nc4ccc(N5CCOCC5)cc4)c3)c2Nc2ccccc2)cc1 do in these assays?
ASK1 inh: 41*; ULK1 inh: 18; AlphaScreen intf: >19

How did c1ccc(CN2CCC(Nc3cc(NC4CCN(Cc5ccccc5)CC4)ncn3)CC2)cc1 do in these assays?
ASK1 inh: -10; ULK1 inh: -13

How did CCN(CC)C(=O)C1CCCN(c2nccc(Nc3ccc(N4CCOCC4)cc3)n2)C1 (centres undefined) do in these assays?
ASK1 inh: 13; ULK1 inh: 4

How did Oc1ccc(CCNc2ccnc(Nc3nccc4ccccc34)n2)cc1 do in these assays?
ASK1 inh: -11; ULK1 inh: -18

How did COc1ccc(CCNc2nc(Nc3ccc(N4CCOCC4)cc3)ncc2C)cc1 do in these assays?
ASK1 inh: 40*; ULK1 inh: 27; AlphaScreen intf: >20

What do the screens show for `c1ccc(CN2CCC(Nc3ccnc(Nc4ccc(N5CCOCC5)cc4)n3)CC2)cc1`?
ASK1 inh: 50*; ULK1 inh: 16; AlphaScreen intf: inactive

Results for O=C(O)c1ccccc1-c1c2cc(I)c(=O)c(I)c-2oc2c(I)c(O)c(I)cc12 ?
ULK1 inh: 26

How did Cc1ncn(-c2ccc(Nc3ncc4cccc(-c5cnn(C)c5)c4n3)cc2)n1 do in these assays?
ASK1 inh: -8; ULK1 inh: 25

How did CN1CCC(n2c(C3COc4ccccc4O3)nc3ccc(-c4ccncc4)cc32)CC1 (centres undefined) do in these assays?
ASK1 inh: 3; ULK1 inh: 5

What do the screens show for `Cc1cnc(Nc2cccc(N(C)C)c2)nc1Nc1ccccc1`?
ASK1 inh: 15; ULK1 inh: 23

How did O=C(Cc1cn(-c2ccc(Nc3ccc(N4CCOCC4)cc3)nn2)c2ccccc12)Nc1ccccc1 do in these assays?
ASK1 inh: 13; ULK1 inh: 10

How did COc1cc(Oc2ccccc2C(=O)O)nc(OC)n1 do in these assays?
ULK1 inh: 2

Results for O=C(Nc1ccccc1)c1cccc(-c2csc3ccccc23)n1 ?
ASK1 inh: -10; ULK1 inh: -5
